Experimental data reported in publication PMC4102417.

These compounds were tested on murine 3T3 fibroblasts (assay: primary screen, percent viability or growth; higher = less effect of the substance).
Procedure: Similarly, for measuring the cytotoxicity concentration (CC50) for 3T3 fibroblast cells, cultures were incubated with drugs for 72 hours and developed using Alamar Blue (Alamar Biosciences Inc, Sacramento, CA) as previously described.

Row | SMILES | Mammalian (3T3) cell % growth at 10 uM [%]
1 | COc1ccc2c(c1)OC/C(=C/c1ccc(OC)c(O)c1)C2=O | 8.8
2 | C=CC(C)(O)CCC1C(=C)CCC2C(C)(CO)CCCC12C (stereo not shown) | 86.1
3 | CN1CCCC(n2nc(Cc3ccc(Cl)cc3)c3ccccc3c2=O)CC1.Cl (stereo not shown) | 95.1
4 | CCC1(O)CC(O)c2c(cc3c(c2O)C(=O)c2c(O)ccc(O)c2C3=O)C1C(=O)OC (stereo not shown) | 46.5
5 | Cl.NCC(=O)c1ccccc1 | 85.5
6 | O=C(/C=C/c1ccc(O)c(O)c1)OCCc1ccccc1 | 1.4
7 | CNCCC(Oc1ccc(C(F)(F)F)cc1)c1ccccc1.Cl (stereo not shown) | 100
8 | COc1cc(O)c(C(=O)c2ccccc2)cc1O | 47.4
9 | CC1=CC(=O)c2ccccc2C1=O | 0.5
10 | Cc1cc2nc3c(=O)[nH]c(=O)nc-3n(C[C@H](O)[C@H](O)[C@H](O)CO)c2cc1C | 0.9
11 | CN(C)CCCN1c2ccccc2CCc2ccc(Cl)cc21.Cl | 84.6
12 | CCCCC1C(=O)N(c2ccccc2)N(c2ccc(O)cc2)C1=O (stereo not shown) | 72.8
13 | COc1ccc2c(c1)OCC(Cc1ccc(OC)c(OC)c1)C2=O (stereo not shown) | 84.5
14 | Clc1ccc(COC(Cn2ccnc2)c2ccc(Cl)cc2Cl)c(Cl)c1 (stereo not shown) | 100
15 | COc1cc(OC)c2c(=O)c(O)c(-c3ccc(OC)c(OC)c3)oc2c1 | 39.6
16 | CC1(C)C(=O)C=CC2(C)C1=C(O)C(=O)C1(C)C2CCC2(C)C(c3ccoc3)CC3OC321 (stereo not shown) | 25.5
17 | O=C(/C=C(/O)c1ccccc1)c1ccccc1O | 100

Row | SMILES | Mammalian (3T3) cell % growth at 10 uM [%]
18 | COc1cc([C@@H]2c3cc4c(cc3[C@@H](O[C@@H]3O[C@@H]5CO[C@@H](c6cccs6)O[C@H]5[C@H](O)[C@H]3O)[C@H]3COC(=O)[C@H]23)OCO4)cc(OC)c1O | 50.4
19 | C[C@@H]1C[C@@H]([C@H](O)CC2CC(=O)NC(=O)C2)C(=O)[C@@H](C)C1 | 36.9
20 | CC(C)C(C)/C=C/C(C)C1CCC2C3=CC=C4CC(O)CCC4(C)C3CCC21C (stereo not shown) | 99.6
21 | CCCCCCCC/C=C/CCCCCCCCOP(=O)([O-])OCC[N+](C)(C)C | 93.7
22 | O=c1cc(-c2cc(O)c(O)c(O)c2)oc2cc(O)cc(O)c12 | 100
23 | CN1CCCC1CCOC(C)(c1ccccc1)c1ccc(Cl)cc1 (stereo not shown) | 93.2
24 | COc1ccc(-c2cc(=O)c3ccccc3o2)cc1 | 100
25 | Cc1cccc2c3c(ccc12)C1=C(C(=O)C3=O)[C@@H](C)CO1 | 77.1
26 | NCCc1ccc(O)c(O)c1 | 2.4
27 | COc1ccc2cc1Oc1ccc(cc1)C[C@H]1c3cc(c(OC)cc3CCN1C)Oc1c(OC)c(OC)cc3c1[C@H](C2)N(C)CC3 | 14.6
28 | C=CC(C1=CC(=O)C(OC)=CC1=O)c1ccccc1 (stereo not shown) | 0.9
29 | COc1c(-c2coc3cc4c(cc3c2=O)CC(O)C(C)(C)O4)ccc2c1C=CC(C)(C)O2 (stereo not shown) | 59
30 | CCCCCC(=O)O[C@]1(C(C)=O)CC[C@H]2[C@@H]3CCC4=CC(=O)CC[C@]4(C)[C@H]3CC[C@@]21C | 100
31 | Clc1ccccc1C(c1ccccc1)(c1ccccc1)n1ccnc1 | 100
32 | O=c1cc(-c2ccccc2)oc2cc(O)c(O)c(O)c12 | 4.9
33 | Nc1nc(=S)c2[nH]cnc2[nH]1 | 98.3
34 | O=C(CCCN1CCC2(CC1)C(=O)NCN2c1ccccc1)c1ccc(F)cc1 | 94.7
